Source: PubChem BioAssay (NCATS)
Results filed as inconclusive are left out. Calls of active or inactive are those of the source. Calls come from the whole dose curve; as a rule, active = well fitted curve in the direction sought with a large enough effect; inconclusive = small, poorly fitted or top-dose-only effect, or another doubt; inactive = no such curve, though single readings can be large; an effect the other way counts as inactive or inconclusive.

Assays:
[1] = biological target: T1, Hexokinase-4 (Homo sapiens) + Glucokinase regulatory protein (Homo sapiens) (UniProt P35557+Q14397); test: qHTS assay for inhibitors of recombinant human GCK-GKRP interaction: Diaphorase-coupled assay (AID 743205)
In short: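 Resorufin fluorescence (525/590 nm), read each minute over 30 min, reports GCK activity coupled via G6PDH and diaphorase. Reaction: 10 nM GST-GCK, 10 nM FLAG-GKRP, 5 mM glucose, 0.4 mM ATP, 0.15 mM NADP+, 0.1 mM resazurin.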

[2] = biological target: T1, Hexokinase-4 (Homo sapiens) + Glucokinase regulatory protein (Homo sapiens); test: qHTS assay for inhibitors of recombinant human GCK-GKRP interaction: ADP-Glo assay (AID 743206);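 note: plate controls were DMSO plus enzyme for no effect and no enzyme for full effect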
In short: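 GST-GCK and FLAG-GKRP (15 nM each in the dispensed mix, with 2 uM S6P) react with 0.4 mM ATP and 5 mM glucose (final) in Hepes pH 7.6 for 60 min at room temperature. ADP is measured by ADP-Glo luminescence.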

[3] = biological target: T1, Hexokinase-4 (Homo sapiens) + Glucokinase regulatory protein (Homo sapiens); test: qHTS assay for inhibitors of recombinant human GCK-GKRP interaction: HTRF assay (AID 743207);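 note: 0% = DMSO with GCK present and -100% = DMSO wells lacking GCK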
In short: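 HTRF read-out (ex 320 nm; 615/665 nm emission) after 60 min RT equilibration of 5 nM GST-GCK, 5 nM FLAG-GKRP, 2 uM S6P, compound and anti-FLAG/anti-GST detection antibodies; signal normalized between DMSO wells with and without GCK.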

[4] = qHTS assay for measurement of the activity of small molecule inhibitors on Zika virus induced Caspase-3 activity in human iPSC derived neural progenitor cells (hNPCs) (AID 1224857); note: % of control where 0% means no effect; nearly all actives have a fitted effect of over 65% in size
In short: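 In medium with heparin 2 ug/ml and cyclopamine 2 uM, hNPCs (350 cells/well) received compound for one hour and then Zika virus at 2 FFU/cell; caspase activity was measured by Caspase-Glo 3/7 luminescence 6 h post-infection.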

[5] = qHTS assay for measurement of the activity of small molecule inhibitors on Zika virus induced Caspase-3 activity in human astrocytoma cells (AID 1224859);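 note: plate controls were ZIKV-infected untreated cells for no effect and uninfected cells for full effect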
In short: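 A cell-based luminescent caspase-3/7 assay used SNB-19 cells infected with ZIKV (2 FFU/cell) for 6 h following 1 h compound pretreatment.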

[6] = qHTS Assay for Identifying Gametocytocidal Compounds (AID 743244); note: potency is the fitted concentration of half-maximal effect;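 for max response: % is set by controls: 0 for no effect and ±100 for the full control effect; actives lower the fluorescent signal which means gametocytes are killed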; settings: P. falciparum 3D7 stage III-V gametocytes, alamarBlue, 72 h; max response: hits give low values
In short: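 In this qHTS viability screen, late-stage 3D7 gametocytes are incubated with compound for 72 h, then with alamarBlue for 24 h; reduced resorufin fluorescence marks killing.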

T1 sequence (P35557 whole entry, looked up): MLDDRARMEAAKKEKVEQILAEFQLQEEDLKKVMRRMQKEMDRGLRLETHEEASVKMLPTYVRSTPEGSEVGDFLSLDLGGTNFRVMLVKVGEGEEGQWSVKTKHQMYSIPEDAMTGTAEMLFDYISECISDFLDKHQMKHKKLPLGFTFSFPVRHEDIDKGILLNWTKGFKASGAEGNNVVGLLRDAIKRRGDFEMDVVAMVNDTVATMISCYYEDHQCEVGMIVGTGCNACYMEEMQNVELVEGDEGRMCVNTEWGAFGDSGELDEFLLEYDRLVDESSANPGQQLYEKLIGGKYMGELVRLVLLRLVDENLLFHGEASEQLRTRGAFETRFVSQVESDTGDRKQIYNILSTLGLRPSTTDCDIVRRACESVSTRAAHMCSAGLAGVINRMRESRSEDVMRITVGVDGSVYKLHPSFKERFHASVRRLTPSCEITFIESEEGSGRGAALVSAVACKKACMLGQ
T1 sequence (Q14397 whole entry, looked up): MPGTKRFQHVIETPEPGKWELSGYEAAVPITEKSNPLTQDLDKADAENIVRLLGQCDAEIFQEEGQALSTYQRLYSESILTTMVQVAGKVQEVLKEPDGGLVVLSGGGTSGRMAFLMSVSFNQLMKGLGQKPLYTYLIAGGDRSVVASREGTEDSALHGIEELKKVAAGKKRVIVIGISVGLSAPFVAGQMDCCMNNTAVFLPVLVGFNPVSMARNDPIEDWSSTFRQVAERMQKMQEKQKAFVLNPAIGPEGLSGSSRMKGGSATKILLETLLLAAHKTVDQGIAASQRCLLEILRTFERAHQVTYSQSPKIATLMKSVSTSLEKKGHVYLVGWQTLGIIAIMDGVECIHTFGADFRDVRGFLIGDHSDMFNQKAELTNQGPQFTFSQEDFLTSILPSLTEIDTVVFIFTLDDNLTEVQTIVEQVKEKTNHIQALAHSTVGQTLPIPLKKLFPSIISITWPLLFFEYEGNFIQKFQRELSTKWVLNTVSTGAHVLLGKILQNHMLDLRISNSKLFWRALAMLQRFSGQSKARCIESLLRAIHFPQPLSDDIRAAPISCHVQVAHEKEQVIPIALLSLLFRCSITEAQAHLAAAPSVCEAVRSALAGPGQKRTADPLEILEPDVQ

Clc1ccc(N2CCN(Cc3cc4ccccn4n3)CC2)cc1
inactive: outcome [1] | Potency [2] | Potency [3] | Potency [4] | Potency [5]

Oc1cc2c(cc1O)CN(C(=S)NCCc1ccc(Cl)cc1)CCC2
inactive: outcome [1] | Potency [2] | Potency [3] | Potency [4] | Potency [5]

Cc1cc2c(cc1Cl)N(C(=O)Nc1ccc(Oc3cccnc3C)nc1)CC2
inactive: outcome [1] | Potency [2] | Potency [3] | Potency [4] | Potency [5]

O=c1[nH]c2cc(C(F)(F)F)ccc2n1-c1cc(C(F)(F)F)ccc1O
inactive: outcome [1] | Potency [2] | Potency [3] | Potency [4] | Potency [5]

O=C(/C=C/c1ccc(O)c(O)c1)OCCc1ccccc1
inactive: outcome [1] | Potency [2] | Potency [3] | Potency [4] | Potency [5]

O=C(c1ccc(Cl)cc1)N1CCN(c2ccc([N+](=O)[O-])c3ncccc23)CC1
inactive: outcome [1] | Potency [2] | Potency [3] | max response [6] -0.851% | Potency [4] | Potency [5]

NS(=O)(=O)C#Cc1ccccc1
inactive: outcome [1] | Potency [2] | Potency [3] | Potency [4] | Potency [5]

COc1ccc2c(c1)CCC1C2CC[C@@]2(C)C1CC[C@@H]2NCCCCCCN1C(=O)CCC1=O (some centres undefined)
inactive: outcome [1] | Potency [2] | Potency [3] | Potency [4] | Potency [5]

COC1=C(OC)C(=O)c2ccccc2C1=O
inactive: outcome [1] | Potency [2] | Potency [3] | Potency [4] | Potency [5]
active: Potency [6] 3.98 µM

O=C(O)c1cc(=O)c2ccccc2[nH]1
inactive: outcome [1] | Potency [2] | Potency [3] | max response [6] -5.82% | Potency [4] | Potency [5]

CC(=O)N[C@H](C(=O)O)C(C)(C)SN=O
inactive: outcome [1] | Potency [2] | Potency [3] | max response [6] 7.76% | Potency [4] | Potency [5]
